Reference: PubChem BioAssay (NCI)
About 83,000 compounds went through this panel and 20% of them were active in at least one assay; those are over-represented in the sample as a whole.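 Interpretation: 100, growth as untreated; towards 0, rising growth inhibition; 0, no net growth; 0 to -100, cell death. Compounds scoring below 10 were considered active.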 A number with no mark means an inactive call. Calls of active or inactive are those of the source.

Tests used:
Test in all cases: NCI-60 one-dose screen, 48 h (100 = growth as untreated, 0 = no growth, -100 = all killed)
DU-145 prostate = details: 10 µM unless noted
K-562 leukemia = details: 10 µM unless noted
MALME-3M melanoma = details: 10 µM unless noted
MDA-MB-231 breast = details: 10 µM unless noted
RXF 393 renal = details: 10 µM unless noted
SF-268 CNS = details: 10 µM unless noted
SF-295 CNS = details: 10 µM unless noted
SF-539 CNS = details: 10 µM unless noted
UACC-257 melanoma = details: 10 µM unless noted
M14 melanoma = details: 10 µM unless noted
HCT-15 colon = details: 10 µM unless noted
HT29 colon = details: 10 µM unless noted
SNB-75 CNS = details: 10 µM unless noted
SNB-19 CNS = details: 10 µM unless noted
U251 CNS = details: 10 µM unless noted
PC-3 prostate = details: 10 µM unless noted
SK-MEL-5 melanoma = details: 10 µM unless noted
UACC-62 melanoma = details: 10 µM unless noted
LOX IMVI melanoma = details: 10 µM
SK-MEL-28 melanoma = details: 10 µM unless noted

SMILES	growth (DU-145 prostate)	growth (K-562 leukemia)	growth (MALME-3M melanoma)	growth (MDA-MB-231 breast)	growth (RXF 393 renal)	growth (SF-268 CNS)	growth (SF-295 CNS)	growth (SF-539 CNS)	growth (UACC-257 melanoma)	growth (M14 melanoma)	growth (HCT-15 colon)	growth (HT29 colon)	growth (SNB-75 CNS)	growth (SNB-19 CNS)	growth (U251 CNS)	growth (PC-3 prostate)	growth (SK-MEL-5 melanoma)	growth (UACC-62 melanoma)	growth (LOX IMVI melanoma)	growth (SK-MEL-28 melanoma)
BrCc1cccc(C[P+](c2ccccc2)(c2ccccc2)c2ccccc2)c1	64.9%	28.8%	38.3%	93.2%	84.4%	56.4%	72.2%	35.4%	14.2%	51.4%	92.5%	50.7%	47.6%	52.3%	19.4%	23.2%	22.6%	54.7%	40.2%	67.6%
COC(=O)c1ccc([N+](=O)[O-])c(C)c1	113%	134%	96.9%	117%	105%	105%	109%	96.2%	101%	94%	94.9%	121%	88.4%	119%	101%	93.4%	109%	107%	107%	102%
C#CC(O)c1ccccc1 (stereo not given)	110%	99.3%	99.7%	101%	112%	112%	110%	99.7%	102%	101%	103%	105%	103%	104%	97.2%	97.3%	97.8%	103%	103%	109%
CC(=O)OC/C(C)=C\CC(C)COC(C)=O (stereo not given)	114%	103%	102%	99.7%	97.1%	109%	94.6%	116%	102%	96.4%	98.8%	113%	81.5%	94.9%	101%	93.9%	104%	101%	98.8%	94.6%
CCOC(=O)CO	120%	97.4%	87%	109%	93.7%	115%	103%	119%	102%	104%	115%	107%	94.1%	105%	110%	101%	107%	103%	107%	114%
CC(C)N(C(=O)c1ccccc1)C(C)C	117%	103%	114%	119%	106%	105%	105%	98.3%	104%	97%	104%	107%	100%	113%	95.9%	98.9%	97.7%	108%	104%	105%
OCc1cccnc1	111%	117%	121%	103%	112%	97.7%	99%	95.3%	91.2%	98.2%	92.4%	107%	102%	96.8%	91.8%	94.7%	116%	103%	104%	111%
CCC(=O)C1C(=O)c2ccccc2C1=O	113%	63.7%	96.8%	89.8%	120%	101%	96.9%	106%	110%	111%	113%	100%	83.1%	109%	105%	92.2%	110%	104%	98.1%	120%
C=C1C(=O)C2CCC1C2 (stereo not given)	98.4%	92.6%	93.6%	103%	112%	88.9%	102%	105%	105%	96.5%	99.8%	102%	103%	107%	109%	105%	105%	108%	106%	119%
COC(CCCl)c1ccc(Cl)cc1 (stereo not given)	111%	89%	98.9%	119%	113%	110%	112%	101%	78%	101%	98.3%	93.6%	84.4%	110%	93.3%	108%	101%	107%	101%	106%
Cn1c(=O)c2[nH]c(CCCCC(=O)O)nc2n(C)c1=O	110%	109%	115%	110%	127%	99.2%	123%	106%	103%	111%	107%	110%	95.3%	114%	106%	92.4%	108%	102%	99.4%	118%
CN=S(=O)(OCCCCCOS(=O)(=NC)c1ccc(C)cc1)c1ccc(C)cc1 (stereo not given)	85.7%	70.4%	100%	97.2%	123%	99%	91.6%	90.7%	124%	96.9%	108%	95.8%	77.1%	97.3%	93.8%	75.6%	93.8%	86.5%	88.1%	93.5%
COC1=C(OC)C(=O)C(SC/C=C(\C)CCCC(C)CCCC(C)CCCC(C)C)=CC1=O (stereo not given)	32%	8.26% (active)	5.25% (active)	15.5%	-0.159% (active)	28.7%	16.5%	16.9%	13.6%	26.9%	17.2%	56.2%	27.8%	24.6%	15.4%	10.8%	-67.3% (active)	26.7%	17.2%	40.8%
C[C@H](CCC[C@H](C)OS(=O)(=O)c1ccccc1)OS(=O)(=O)c1ccccc1	119%	110%	96.9%	103%	142%	105%	102%	91.7%	107%	106%	101%	111%	88%	94.5%	108%	108%	114%	89.8%	101%	118%
CCN(Cc1ccc(Cl)c(Cl)c1)c1ccc2nc(N)nc(N)c2c1C	-85.5% (active)	-83.9% (active)	-84% (active)	-84.9% (active)	-80.1% (active)	-70.1% (active)	-62.8% (active)	-97.8% (active)	-77.7% (active)	-70.1% (active)	-82.1% (active)	-79.1% (active)	-94.7% (active)	-97.4% (active)	-92% (active)	-62.2% (active)	-98.2% (active)	-86.1% (active)	-87.5% (active)	-95.4% (active)
Cc1ccc(S(=O)(=O)CCCl)cc1	112%	95.6%	117%	117%	100%	93.8%	111%	100%	100%	104%	90.9%	110%	94.7%	97.1%	101%	90.7%	114%	99.8%	107%	115%
Nc1ncc([N+](=O)[O-])cn1	104%	108%	103%	98.4%	110%	98.4%	105%	105%	84.7%	100%	108%	81.2%	99.1%	95.6%	96.2%	88.7%	94.6%	98.9%	99.7%	103%
